Drawing on PubChem BioAssay AID2796 (The Scripps Research Institute Molecular Screening Center, 2010), this text covers activation for 63 molecules.

The campaign covered roughly 320,000 compounds. About 8,000 (2.5%) were called active. The full list was thinned out, with actives kept by preference. Unmarked numbers belong to inactive results. Rule as the data show it: active = activation above about 47%; inactive = the rest.

The target in the assay is Aryl hydrocarbon receptor (Homo sapiens) (UniProt P35869). The assay can be described thus: AHR activators, primary screen, cell-based, luminescence, luciferase reporter, human (AID 2796).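 Also: 0% = vehicle wells and 100% = reference agonist.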 As to conditions: AHR-responsive luciferase reporter cells, at 5 µM, stronger effect = higher value. In general terms: Reporter assays use an easily measured gene product as a stand-in for the process of interest.
Aryl hydrocarbon receptor (Homo sapiens), sequence (P35869 whole entry, looked up): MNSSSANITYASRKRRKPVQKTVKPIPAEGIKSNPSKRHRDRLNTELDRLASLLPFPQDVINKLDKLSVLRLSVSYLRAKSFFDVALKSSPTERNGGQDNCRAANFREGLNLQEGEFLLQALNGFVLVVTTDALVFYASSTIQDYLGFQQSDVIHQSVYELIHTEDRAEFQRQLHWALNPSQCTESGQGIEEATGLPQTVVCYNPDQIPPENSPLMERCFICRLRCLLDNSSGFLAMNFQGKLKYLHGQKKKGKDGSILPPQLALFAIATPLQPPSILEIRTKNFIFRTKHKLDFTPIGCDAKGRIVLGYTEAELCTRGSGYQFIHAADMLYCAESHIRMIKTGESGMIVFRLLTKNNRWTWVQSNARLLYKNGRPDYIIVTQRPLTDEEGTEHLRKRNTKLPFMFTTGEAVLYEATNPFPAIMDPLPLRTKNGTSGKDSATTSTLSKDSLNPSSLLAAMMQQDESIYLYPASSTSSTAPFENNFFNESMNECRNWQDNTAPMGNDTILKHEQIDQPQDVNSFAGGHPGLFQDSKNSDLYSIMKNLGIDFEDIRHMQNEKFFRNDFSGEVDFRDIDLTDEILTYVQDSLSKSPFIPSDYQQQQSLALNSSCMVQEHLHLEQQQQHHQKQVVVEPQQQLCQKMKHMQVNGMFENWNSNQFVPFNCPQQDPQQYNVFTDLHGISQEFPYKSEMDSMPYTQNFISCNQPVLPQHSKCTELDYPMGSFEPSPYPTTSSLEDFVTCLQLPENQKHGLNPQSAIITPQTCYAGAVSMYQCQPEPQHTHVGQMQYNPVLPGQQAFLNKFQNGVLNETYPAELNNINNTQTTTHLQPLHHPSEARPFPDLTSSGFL
On to `CC(c1ccco1)N(C(=O)COc1ccccc1[N+](=O)[O-])c1ccccn1` (stereo not drawn), for which the activation is 1.97%.
`O=c1[nH]c(N2CCOCC2)nc2ccccc12`: the activation is 2.44%.
With `COc1ccc(C(=O)N(C)CC(O)c2ccccc2)cc1OC1CCN(C(C)=O)CC1` (stereo not drawn) the figure was 2.56%.
Then `Cc1c([N+](=O)[O-])c(N)nn1C`, with 2.61%; and `Clc1ccc(Cc2nnc(-c3cccs3)o2)cc1`, with -4.17%; and `CC(C)C(=O)Nc1ccc2c(c1)oc1ccccc12`, with 60.8% (active).
Regarding `CCC(=O)c1ccc(OCC(=O)OCC(=O)N2CCc3ccccc3C2)cc1`, the activation is -1.4%.
For the molecule `NC(=O)C1=C[C@@H](c2csc3ccccc23)C[C@@H](OCc2ccc(CO)cc2)O1`, the activation was -0.11%.
Then `O=C(c1cncc(Br)c1)N1CCN(c2ccc([N+](=O)[O-])cc2)CC1`, with 52.5% (active); and `CCCc1cc(=O)oc2c(C)c(OCC(=O)Nc3ccccn3)ccc12`, with 2.02%.
For the molecule `N#CC(=C1CCCC1)c1nc(-c2ccc(Cl)cc2)cs1`, the activation was 4.95%.
Then `Oc1ccccc1-c1cc(-c2ccc(Cl)cc2)n[nH]1`, with 52.2% (active).
With `CN1CCN(C(=O)c2cnn(-c3ccccc3)c2NC(=O)c2ccc([N+](=O)[O-])cc2)CC1` the figure was 4.36%.
For `COc1ccc2c(Cl)c(C(=O)NCc3ccco3)sc2c1`, the activation is -3%.
Then `CN(CC(=O)Nc1ccc(Cl)cc1)CC(=O)Nc1cccc2ccccc12`, with 5.21%; and `CCNC(=S)N(CCc1c(C)[nH]c2ccc(C)cc12)Cc1ccco1`, with 59.4% (active).
With `CC(=O)c1sc2nc(SCC(=O)N3CCCCC3)[nH]c(=O)c2c1C` the figure was 15.1%; with `C=CC1=C(C(=O)O)N2C(=O)[C@@H](NC(=O)/C(=N\OCC(=O)O)c3csc(N)n3)[C@H]2SC1`, -1.86%; with `CN1CCc2ccccc2C1Cc1ccccc1NC(=O)c1sc2ccccc2c1Cl` (stereo not drawn), 11.4%.
As for `COCCCNC(=O)c1ccc(CNS(=O)(=O)c2ccc(NC(C)=O)cc2)cc1`, the activation is 0.77%.
Then `COCC(C)n1c(C)cc(C(=O)CSc2cc(C)c3ccccc3n2)c1C` (stereo not drawn), with 43.7%.
Then `Cn1c(Nc2cccc(Cl)c2)nc2ccccc21`, with -1.72%.
As for `CC1(C)CC(CC(=O)O)C(=O)O1` (stereo not drawn), the activation is -2.54%.
With `CC[n+]1cc(C)ccc1/C=C/c1ccc(N(C)C)cc1` the figure was -0.11%; with `O=C(N/N=C/c1ccco1)c1csc2c1CCCC2`, 8.16%; with `Cc1nn(Cc2ccc(Cl)cc2)c(Cl)c1/C=N/NC(=O)CNc1ccccc1F`, 25%.
With `COc1cccc(OC)c1C(=O)Nc1sc2c(c1C(N)=O)CCCC2` the figure was 49.1% (active).
With `COc1ccc(-c2cc(C(=O)NCCCn3ccnc3)no2)cc1` the figure was 15.1%; with `Cc1ccc(F)cc1NC(=O)CSCc1c(C)noc1C`, -0.17%; with `CCNC(=O)NC(=O)C(C)OC(=O)C1CCN(S(=O)(=O)c2ccccc2F)CC1` (stereo not drawn), -0.8%.
For the molecule `C/C(=N\N)c1c(-c2ccccc2)c2cc(Br)ccc2[nH]c1=O`, the activation was 2.69%.
Then `COc1ccccc1-c1cc(C(=O)N2CCCCC2)no1`, with 32.7%; and `Cc1cc(Nc2ccc(N3CCOCC3)cc2)c2cccc(C)c2n1`, with 8.99%; and `CCCCC(=O)Nc1nc(C)c(-c2csc(Nc3ccc(Cl)cc3)n2)s1`, with 49.2% (active).
Then `C#CCCOC(=O)N1C2=NC(C(=O)OC)=C(C(=O)OC)[C@@H]3N(C)c4ccc(OC)cc4[C@]23C[C@H]1C(=O)OC`, with -1.46%; and `Cc1nnc(NCCO)c2ccccc12`, with -2.09%; and `CC1=NN(C(=O)CCc2ccccc2O)C(O)(C(F)(F)F)C1` (stereo not drawn), with -1.07%.
With `O=S(=O)(O)c1nc2ccccc2n1Cc1ccc(Cl)cc1Cl` the figure was 3.2%; with `Cc1ccc(-c2csc(-c3c[nH]c4ccccc34)n2)cc1`, 74.3% (active).
Consider `Cc1cc(C(=O)NNS(=O)(=O)c2ccccc2C(F)(F)F)nn1C(C)(C)C`, for which the activation is 33.2%.
On to `O=C(Cn1ncc(N2CCCC2)c(Br)c1=O)c1ccc(Cl)cc1`, for which the activation was 3.04%.
Then `COc1cccc(NC(=O)CSc2nnc(-c3cccnc3)o2)c1`, with 29.8%.
With `COc1ccc2[nH]c(=O)c(CN(CC3CCCO3)C(=O)Nc3ccccc3)cc2c1` (stereo not drawn) the figure was 0.61%.
With `Fc1ccc2nc(Nc3nc4c(s3)CCCC4)sc2c1` the figure was 49.8% (active); with `CC(NS(=O)(=O)c1ccccc1)c1n[nH]c(=S)n1-c1ccccc1` (stereo not drawn), 2.32%; with `COc1ccccc1NC(=O)C1=C(C)NC(=O)NC1c1ccc(C)s1` (stereo not drawn), 5.73%.
Consider `O=C(Cn1c(NCCO)nc2ccccc21)c1ccc(Cl)cc1Cl`, for which the activation was 103% (active).
With `COc1ccc(S(=O)(=O)N2CCOCC2)cc1NC(=O)CSc1ncnc2ccccc12` the figure was 13.1%; with `COc1ccc(NC(=O)CN(C)CC(=O)Nc2cccc(C(F)(F)F)c2)cc1`, 0.79%; with `O=C(CCC(=O)NNc1nc2ccccc2c2nc(-c3ccccc3)nn12)NCCCN1CCCC1=O`, 55.5% (active).
Take `N#CC1(C#N)C(C(=O)C23CC4CC(CC(C4)C2)C3)C12CCOCC2` (stereo not drawn): the activation is -2.81%.
With `CN(C)S(=O)(=O)c1ccc2oc(SCC(=O)Nc3ccccc3F)nc2c1` the figure was 10.3%.
Then `CCOc1ccc(NC(=O)[C@H](C)NC(=O)C2CC(=O)N(c3ccc(OC)cc3)C2)cc1` (stereo partly drawn), with 1.62%; and `Cc1c(C(=O)Nc2cccc(S(=O)(=O)N3CCOCC3)c2)oc2ccccc12`, with 67.5% (active).
Then `COc1cc(C=NNC(=O)c2cccnc2)ccc1OC(=O)c1ccccc1F`, with 7.39%; and `COc1ccccc1Oc1ccc(N/C=C2/CCCC2=O)cc1`, with 0.2%.
For the molecule `Cc1cc(NS(=O)(=O)c2ccc(NC(=S)NC(=O)c3ccc(F)cc3Cl)cc2)no1`, the activation was 17.3%.
With `CCCCCCSc1ccc(-c2nc3ccc(Cl)cn3c2NCc2ccccc2)cc1` the figure was 1.54%; with `CCSc1nsc(NC(=O)Nc2ccccc2OC)n1`, -2.87%.
Then `CCCC(=O)Nc1ccc(C(=O)NCCCn2ccnc2)cc1`, with 0.23%.
Consider `c1ccc(-c2nnc(SCc3nc4ccccc4[nH]3)o2)cc1`, for which the activation was 59.8% (active).
With `CCc1noc(C)c1C(=O)Nc1nc(-c2ccccc2)cs1` the figure was 55.4% (active); with `Cc1cccc(NC(=S)NCc2ccc3[nH]c4c(c3c2)CCCC4)c1`, 68% (active).
